Only some compounds are listed: those with a hit (about 1.4% of all), similar ones and a draw of the others.
Pf gametocyte: late stage P. falciparum gametocyte viability inhibitors, primary screen, ATP luminescence, HTS; P. falciparum stage V gametocytes, 24 h; inhibition, % at 10.9 µM; 150,000 tested, 0.065% active; AID 743093, 2013;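 active = inhibition above the mean plus 3 SD of compounds within the control limits, set per campaign, cut at about 38% in these data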;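 note: 0% = DMSO wells and 100% = medium only without gametocytes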
Furin inhibitor: human furin inhibitors, primary screen, biochemical, fluorescence intensity; P09958; purified furin, fluorogenic substrate cleavage; inhibition, % at 20 µM or 30 µM; 220,000 tested, 0.061% active; in the data active = inhibition above about 25%
HSV augment: enhancers of HSV replication in host cells, fold increase, host cell viability. HSV replication augmentation in cells. maximum fold increase. 220,000 tested, 0.005% active; in the data active = maximum fold increase above about 1.5; tested in PC3 cells
EP2 mod: EP2 receptor modulators, cAMP readout, primary screen, cell-based, HTRF cAMP, PGE2 stimulation; Prostaglandin E2 receptor EP2 subtype (Homo sapiens), P43116; EP2-expressing cells, cAMP HTRF FRET, PGE2 co-stimulation; induction, % at 25 µM; 260,000 tested, 0.83% active;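 active = compounds whose cAMP rise, as percent of the full-agonist control response, exceeds 60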;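 note: rat C6 glioma line stably carrying human EP2 under a CMV promoter; the protocol text gives 20 µM as final concentration; 100% = response of wells given 1 µM PGE2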
Target sequence (P43116 whole entry, looked up): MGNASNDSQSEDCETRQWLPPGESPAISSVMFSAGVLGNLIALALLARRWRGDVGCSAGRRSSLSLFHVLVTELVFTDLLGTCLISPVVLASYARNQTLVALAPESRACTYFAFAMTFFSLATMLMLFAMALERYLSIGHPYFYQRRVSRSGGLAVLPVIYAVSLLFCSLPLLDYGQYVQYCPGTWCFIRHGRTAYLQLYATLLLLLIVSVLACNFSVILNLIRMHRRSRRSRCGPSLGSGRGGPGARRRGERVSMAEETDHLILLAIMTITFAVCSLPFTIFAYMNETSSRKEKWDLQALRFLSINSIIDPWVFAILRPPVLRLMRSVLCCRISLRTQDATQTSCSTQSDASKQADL
PGE2 EP2 inh: human EP2 receptor antagonists, primary screen, TR-FRET cAMP, C6 glioma cells; inhibition, % at 25 µM; Prostaglandin E2 receptor EP2 subtype (Homo sapiens), P43116; C6 glioma cells expressing human EP2; cells stimulated with saturating PGE2; AID 1422, 2008; 260,000 tested, 0.52% active;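 active = percent inhibition above 40 after rounding to a whole number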;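 note: rat C6 glioma host cells with rolipram phosphodiesterase inhibitor present; the protocol text gives 20 µM as final concentration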
An asterisk follows results filed as active; i = inactive; nt = no result shown; ! = repeats disagree.

SMILES	Pf gametocyte	Furin inhibitor	HSV augment	EP2 mod	PGE2 EP2 inh
C[C@@]12C[C@H](O)[C@@H]3[C@H](CCC4=CC(=O)CC[C@]43C)[C@H]1CC[C@H]2c1csc(-c2ccccc2)n1	nt	nt	nt	36	40*
COc1cccc(/C(O)=C2/C(=O)C(=O)N(CCN(C)C)C2c2cccnc2)c1 (centres undefined)	nt	nt	nt	-15	8
CC(=O)c1ccc(S(=O)(=O)N2CCCCCC2)cc1	nt	nt	nt	-27	94*
CC(=O)NC(CSc1cc(C)nc2ccc(Br)cc12)C(=O)O (centres undefined)	0	-2	i	64*	12
N=C(c1ccc2ccccc2c1)c1ccccc1Cc1ccccc1	nt	nt	nt	27	29
COc1ccc(OC)c2c1C(=O)C(Cl)=C(Cl)C2=O	-42	-5	i	-33	112*
CCOC(=O)C(NCc1ccc2c(c1)OCO2)(NC(=O)c1ccccc1)C(F)(F)F (centres undefined)	nt	-33	i	-37	20
Clc1ccc(-c2cc3ccccc3nc2N2CCCC2)cc1	-63	-28	i	64*	10
Nc1c2c(nc3ccccc13)CCCC2	nt	4	i	8	12
O=C1/C(=C\c2ccccc2)[C@@H](NC2CCCCC2)c2ccccc21	nt	nt	nt	-2	58*
CCN1/C(=C/c2ccc3cc(C)ccc3[n+]2CC)Sc2ccc(C)cc21	nt	nt	nt	-62	14
Cc1cccc(Oc2ccccc2NC(=O)c2cnccn2)c1	13	-16	i	61*	13
C=CCn1c(=NC(=O)C2COc3ccccc3O2)sc2cc(S(N)(=O)=O)ccc21 (centres undefined)	-32	11	i	-13	17
O=C(NCC1(c2ccccc2)CCCC1)C1(c2ccccc2)CCCC1	nt	-19	i	62*	3
O=C(N/N=C/c1ccccc1Br)C1CC1	nt	-13	i	0	6
CCn1c(SCC#N)nc2c(c1=O)C1(CCCC1)Cc1ccccc1-2	-14	-18	i	39	7
Cc1cc(C(F)(F)F)nc2nc(NC(=O)C3CCC3)ccc12	nt	nt	nt	-22	nt
CC1CCN(CC(=O)Nc2ccccc2C(=O)c2ccccc2)CC1	-9	-29	i	63*	0
CCc1ccccc1OCC(=O)NC1CCCC1	8	-14	i	13	6
O=c1[nH]ncc2c3ccccc3n(Cc3ccc(F)cc3)c12	nt	-15	i	28	13
CN(C)CCN1C(=O)CC[C@@]2(C)C1=CC[C@H]1[C@H]2CC[C@@]2(C)[C@H]1CC[C@]2(C)O	nt	nt	nt	6	50*
O=C(O)[C@@H](Br)[C@@H](Br)c1ccccc1[N+](=O)[O-]	nt	nt	nt	29	41*
COc1ccc(NC(=O)c2cc3c(-c4ccc(OC)c(OC)c4)nn(C)c3s2)cc1OC	nt	-13	i	-27	43*
COc1ccc2[nH]c(=O)c(C(c3nnnn3C(C)(C)C)N3CCN(c4ccccc4F)CC3)cc2c1 (centres undefined)	nt	nt	nt	30	8
COc1cc(OC)c(CN2CCCCCCC2)cc1Br	nt	-17	i	15	8
SMILES	Pf gametocyte	Furin inhibitor	HSV augment	EP2 mod	PGE2 EP2 inh
Cn1c(C2CCCCC2)nc2c1c(=O)[nH]c(=O)n2Cc1ccccc1	-10	-9	i	65*	8
O=C(Nc1nnc(C(F)(F)F)s1)c1ccc(Br)s1	6	-29	i	4	15
COc1ccc(C(=O)Nc2ncc3c(n2)CC(C)CC3=O)cc1 (centres undefined)	-19	4	i	6	7
Cc1cc(Cc2cc(C)cc(C(C)(C)C)c2O)c(O)c(Cc2cc(C)cc(C(C)(C)C)c2O)c1	nt	nt	nt	7	41*
Cc1ccc(-c2cc(C(=O)NCc3cccnc3)no2)cc1	nt	25*	i	2	2
O=C(NCc1cccnc1)c1cc(Sc2ccc(F)cc2F)nc2ccccc12	5	-17	i	0	4
CCP(=O)(c1cccc([N+](=O)[O-])c1)c1cccc([N+](=O)[O-])c1	-4	-17	i	-12	10
CCOP(=O)(OCC)c1nc(Cc2ccccc2)oc1NCc1ccccc1	-4	-8	i	3	19
CCCC(=O)Nc1c(C(=O)OCC)oc2ccccc12	9	-32	i	18	7
CCC(c1nnnn1C1CCCC1)N(Cc1ccccc1)Cc1cc2cccc(C)c2[nH]c1=O (centres undefined)	nt	nt	nt	64*	25
Cc1nc2ccc3nc(NC(=O)c4ccc5c(c4)OCCO5)sc3c2s1	nt	-17	i	4	52*
OC1C2(Cc3ccccc3)CN3CCN(C2)CC1(Cc1ccccc1)C3 (centres undefined)	-12	2	i	nt	15
CCCCOc1ccc2c(C)cc(=O)oc2c1OCCCC	-10	-12	i	62*	0
CCC(C)NC(=O)CNS(=O)(=O)c1ccc(C)cc1 (centres undefined)	6	-18	i	25	11
O=C1C2=C(Nc3cc([N+](=O)[O-])ccc3N2)O[C@H]1c1ccc([C@H]2OC3=C(Nc4ccc([N+](=O)[O-])cc4N3)C2=O)cc1	nt	nt	nt	-24	58*
Brc1ccc(-c2cnc(-c3cccs3)o2)cc1	nt	-16	i	61*!	6
O=C(O)c1cc2cc(Cl)ccc2[nH]1	nt	nt	nt	26	10
Cc1oc(C)c(C(=O)O)c1C(=O)O	8	-19	i	-6	1
O=C(Nc1nc2c(s1)CCc1ccccc1-2)c1cccs1	nt	-11	i	-47	16
C=CCn1c(=S)[nH]c2scc(-c3cccs3)c2c1=O	-16	-17	i	-20	63*
CC1=NOC(=O)/C1=C\c1ccc(-c2ccc(Cl)c(C(=O)O)c2)o1	8	10	i	13	7
NS(=O)(=O)c1ccc(N2CCCC2=O)c([N+](=O)[O-])c1	38*	-27	i	20	16
CCCCCC(C)n1[nH]c(=O)c2c(C)cc(C)nc21 (centres undefined)	nt	-25	i	40	9
Cc1sc2ncnc(SCC#N)c2c1C	nt	-5	i	49	23
CN1CC(c2ccccc2)C2(SC(=S)N(Cc3ccco3)C2=O)C12C(=O)Nc1ccccc12 (centres undefined)	9	-11	i	61*	9
SMILES	Pf gametocyte	Furin inhibitor	HSV augment	EP2 mod	PGE2 EP2 inh
O=C(O)c1cccc(S(=O)(=O)Nc2ccccn2)c1	nt	nt	nt	-36	63*
O=c1oc2ccccc2c(O)c1/C=C1\C=Nc2ccccc21	nt	-4	i	-55	52*
Cc1cccc(/C=N/NC(=O)NC2CCCCC2)c1	17	-4	i	63*	6
Cc1cc(C2(c3ccc(O)c(C)c3)C(=O)Nc3ccccc32)ccc1O	16	-22	i	61*	6
Cc1ccccc1CNC1CCCCC1	-4	-22	i	33	11
c1ccc2c(c1)nc(N1CCCCC1)c1ccccc12	1	-7	i	68*	10

Screening results as filed in PubChem BioAssay.
